For seven molecules, residual bioluminescent signal results are on record in the supplement of paper PMC11628255, “Interference of metal ions on the bioluminescent signal of firefly, Renilla, and NanoLuc luciferases in high-throughput screening assays” (Frontiers in Chemistry, 2024).

For this assay, the system named is firefly luciferase (FLuc). Kind of assay: residual bioluminescent signal relative to negative (DMSO) control; higher = less interference (more residual luciferase signal). The procedure:
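Purified luciferase (FLuc 10 nM + 10 uM D-luciferin; NLuc 10 pM + 10 uM furimazine; RLuc 50 pM + 2 uM coelenterazine) in 384-well plates; metal salt pre-incubated with enzyme 10 min at RT, substrate added and luminescence read after 10 min. Signal normalised to plate DMSO negative control (% N_VALUE = x/mean neg *100); triplicate wells at 0.01, 1 and 5 mM salt.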

Where [1] appears, read: metal salt concentration 0.01 mM, HEPES conditions (100 mM HEPES, 5 mM MgSO4, 10 uM ATP, pH 7.5).
Where [2] appears, read: metal salt concentration 0.01 mM, screening conditions (0.5 mM Tris, 50 mM glycine, 0.5 mM EDTA, 5 mM MgSO4, 10 uM ATP, pH 7.6).
[3] abbreviates: metal salt concentration 1 mM, HEPES conditions (100 mM HEPES, 5 mM MgSO4, 10 uM ATP, pH 7.5).
The mark [4] stands for this setting: metal salt concentration 1 mM, screening conditions (0.5 mM Tris, 50 mM glycine, 0.5 mM EDTA, 5 mM MgSO4, 10 uM ATP, pH 7.6).
Setting [5] is: metal salt concentration 5 mM, HEPES conditions (100 mM HEPES, 5 mM MgSO4, 10 uM ATP, pH 7.5).
Where [6] appears, read: metal salt concentration 5 mM, screening conditions (0.5 mM Tris, 50 mM glycine, 0.5 mM EDTA, 5 mM MgSO4, 10 uM ATP, pH 7.6).

± gives the standard deviation of the averaged measurements.

With `O.O.O.O.O.O.O.O=S(=O)([O-])[O-].[Mg+2]` [magnesium sulfate], the residual bioluminescent signal reads like this: under setting [1], 78.3 ± 4.9%; under setting [2], 71.5 ± 6.5%; under setting [3], 77.4 ± 17%; under setting [4], 68 ± 5.2%; under setting [5], 55.5 ± 13%; under setting [6], 47.7 ± 6.9%.

On to `O.O.O.O.O.O.O.O.O.O.O=S(=O)([O-])[O-].[Na+].[Na+]` [sodium sulfate], for which the residual bioluminescent signal under setting [1] was 81.9 ± 8.1%; the residual bioluminescent signal under setting [2] was found to be 73.4 ± 5.7%; the residual bioluminescent signal under setting [3] amounted to 51 ± 7.2%; the residual bioluminescent signal under setting [4] turned out to be 70.4 ± 8.2%; the residual bioluminescent signal under setting [5] stood at 20 ± 6.1%; the residual bioluminescent signal under setting [6] turned out to be 51.1 ± 3.8%.

Regarding `[Cl-].[Na+]` [sodium chloride], the residual bioluminescent signal turned out to be 102 ± 17% under setting [1]; 104.5 ± 0.25% under setting [2]; 103 ± 19% under setting [3]; 101 ± 5.4% under setting [4]; 92.4 ± 2% under setting [5]; 79.7 ± 3.2% under setting [6].

On to `[Cl][Fe]([Cl])[Cl]` [iron(III) chloride], for which the residual bioluminescent signal under setting [1] was determined as 15.5 ± 8.2%; the residual bioluminescent signal under setting [2] was 1.32 ± 0.63%; the residual bioluminescent signal under setting [3] turned out to be 1.09 ± 0.62%; the residual bioluminescent signal under setting [4] was found to be 0.712 ± 0.4%; the residual bioluminescent signal under setting [5] worked out at 1.9 ± 1.9%; the residual bioluminescent signal under setting [6] was 0.29 ± 0.046%.

As for `CC#N.CC#N.CC#N.CC#N.F[B-](F)(F)F.[Cu+]` [tetrakis(acetonitrile)copper(I) tetrafluoroborate], the residual bioluminescent signal runs as follows: under setting [1], 0.543 ± 0.23%; under setting [2], 115 ± 2.9%; under setting [3], 0.407%; under setting [4], 0.474 ± 0.16%; under setting [5], 0.679 ± 0.47%; under setting [6], 0.422 ± 0.36%.

Regarding `[Cl][Fe][Cl]` [iron(II) chloride], the residual bioluminescent signal reads like this: under setting [1], 28.9 ± 6.8%; under setting [2], 108 ± 1.6%; under setting [3], 1.76 ± 0.23%; under setting [4], 0.343 ± 0.046%; under setting [5], 0.814 ± 0.7%; under setting [6], 0.369 ± 0.091%.

Take `O=S(=O)([O-])[O-].[Mn+2]` [manganese(II) sulfate]: the residual bioluminescent signal runs as follows: under setting [1], 85 ± 11%; under setting [2], 82.6 ± 4.7%; under setting [3], 80.6 ± 12%; under setting [4], 77.1 ± 3.5%; under setting [5], 79.4 ± 13%; under setting [6], 57.4 ± 8.1%.
